From PubChem BioAssay (NCI)
Where “and” joins values, the source holds several entries; their conditions need not be identical. Equal values may be shown once. This is part of a sample that, as a whole, favours compounds with a hit. Of some 83,000 tested, about 20% had one in any assay.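 Note: values are percent growth. 100 is the growth of untreated cells, values between 100 and 0 indicate rising inhibition; between -100 and 0 indicates cell death.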 Calls of active or inactive are those of the source. How the source made its calls: active means growth percent below 10; inactive means the rest.

Legend:
Assay in all cases: NCI-60 one-dose screen, 48 h (100 = growth as untreated, 0 = no growth, -100 = all killed)
NCI-H23 lung = system: NCI-H23 lung
NCI-H226 lung = system: NCI-H226 lung
NCI-H322M lung = system: NCI-H322M lung
HOP-62 NSCLC = system: HOP-62 NSCLC
NCI-H460 lung = system: NCI-H460 lung
HOP-92 NSCLC = system: HOP-92 NSCLC
NCI-H522 lung = system: NCI-H522 lung
A549/ATCC NSCLC = system: A549/ATCC NSCLC
786-0 renal = system: 786-0 renal
COLO 205 colon = system: COLO 205 colon
DU-145 prostate = system: DU-145 prostate
K-562 leukemia = system: K-562 leukemia
MALME-3M melanoma = system: MALME-3M melanoma
MDA-MB-231 breast = system: MDA-MB-231 breast
RXF 393 renal = system: RXF 393 renal
SF-268 CNS = system: SF-268 CNS
SF-295 CNS = system: SF-295 CNS
SF-539 CNS = system: SF-539 CNS
UACC-257 melanoma = system: UACC-257 melanoma
M14 melanoma = system: M14 melanoma

Measured: growth

COc1cc(NS(C)(=O)=O)ccc1Nc1c2ccccc2nc2c(C)cccc12
-3.04% (active) and 29.4% (inactive): MALME-3M melanoma; 10 µM unless noted
active: NCI-H23 lung; 10 µM unless noted -8.23% and 1.07% | NCI-H226 lung; 10 µM unless noted -57.6% and -44.9% | HOP-62 NSCLC; 10 µM unless noted -17.9% and -32.5% | NCI-H460 lung; 10 µM unless noted -36.3% and -9.34% | HOP-92 NSCLC; 10 µM unless noted -17.9% | NCI-H522 lung; 10 µM unless noted -14.2% | A549/ATCC NSCLC; 10 µM unless noted -62.9% | 786-0 renal; 10 µM unless noted -41.9% and -40.4% | COLO 205 colon; 10 µM unless noted 7.98% and 0.541% | DU-145 prostate; 10 µM unless noted -8.9% and 7.58% | K-562 leukemia; 10 µM unless noted 8.6% and 7.61% | RXF 393 renal; 10 µM unless noted -2.83% and 8.08% | SF-295 CNS; 10 µM unless noted -24.8% | SF-539 CNS; 10 µM unless noted -35.6% and -30.6%
inactive: NCI-H322M lung; 10 µM unless noted 22.8% and 28.6% | MDA-MB-231 breast; 10 µM unless noted 36.7% | UACC-257 melanoma; 10 µM unless noted 16.1% | M14 melanoma; 10 µM unless noted 19.4% and 11.8%
2.5% (active) and 16.2% (inactive): SF-268 CNS; 10 µM unless noted

COc1ccc(Cl)cc1C(=O)NCCc1ccc(S(=O)(=O)NC(=O)NC2CCCCC2)cc1
inactive: NCI-H23 lung; 10 µM 103% and 104% | NCI-H23 lung; 100 µM 81.8% | NCI-H226 lung; 10 µM 101% and 97.4% | NCI-H226 lung; 100 µM 62.4% | NCI-H322M lung; 10 µM 96.2% | NCI-H322M lung; 100 µM 88.5% | HOP-62 NSCLC; 10 µM 88.3% | HOP-62 NSCLC; 100 µM 69.1% | NCI-H460 lung; 10 µM 103% and 114% | NCI-H460 lung; 100 µM 72.2% | HOP-92 NSCLC; 10 µM 74% and 95.5% | HOP-92 NSCLC; 100 µM 63.6% | NCI-H522 lung; 10 µM 97% | NCI-H522 lung; 100 µM 54.1% | 786-0 renal; 10 µM 107% and 98.6% | 786-0 renal; 100 µM 75.5% | COLO 205 colon; 10 µM unless noted 117% and 112% | DU-145 prostate; 10 µM 124% and 120% | DU-145 prostate; 100 µM 79.8% | K-562 leukemia; 10 µM 102% | K-562 leukemia; 100 µM 66.6% | MALME-3M melanoma; 10 µM 126% and 96.5% | MALME-3M melanoma; 100 µM 71.9% | MDA-MB-231 breast; 10 µM 96.7% and 105% | MDA-MB-231 breast; 100 µM 61.9% | RXF 393 renal; 10 µM 110% and 104% | RXF 393 renal; 100 µM 51.6% | SF-268 CNS; 10 µM 113% and 105% | SF-268 CNS; 100 µM 74.3% | SF-295 CNS; 10 µM 90.2% and 105% | SF-295 CNS; 100 µM 74% | SF-539 CNS; 10 µM 113% and 102% | SF-539 CNS; 100 µM 68.8% | UACC-257 melanoma; 10 µM 106% | UACC-257 melanoma; 100 µM 85.9% | M14 melanoma; 10 µM 113% and 104% | M14 melanoma; 100 µM 67.9%

CC#C[C@]1(O)CC[C@H]2[C@@H]3CCC4=CC(=O)CCC4=C3[C@@H](c3ccc4c(c3)OCO4)C[C@@]21C
active: NCI-H23 lung; 100 µM -8.63% | NCI-H226 lung; 100 µM -21.7% | NCI-H322M lung; 100 µM 7.01% | HOP-62 NSCLC; 100 µM -15.3% | NCI-H460 lung; 100 µM -45.9% | HOP-92 NSCLC; 100 µM -33.2% | NCI-H522 lung; 100 µM -37.9% | A549/ATCC NSCLC; 100 µM -19.7% | 786-0 renal; 100 µM -30.5% | DU-145 prostate; 100 µM -13.9% | K-562 leukemia; 100 µM 1.72% | MALME-3M melanoma; 100 µM -29.8% | MDA-MB-231 breast; 100 µM -42.9% | RXF 393 renal; 100 µM -50.7% | SF-268 CNS; 100 µM -4.41% | SF-295 CNS; 100 µM -41.1% | SF-539 CNS; 100 µM -58.8% | UACC-257 melanoma; 100 µM -38.7% | M14 melanoma; 100 µM -53.8%
inactive: NCI-H23 lung; 10 µM 82.8% | NCI-H226 lung; 10 µM 85.2% | NCI-H322M lung; 10 µM 90% | HOP-62 NSCLC; 10 µM 81.3% | NCI-H460 lung; 10 µM 90.5% | HOP-92 NSCLC; 10 µM 66.1% | NCI-H522 lung; 10 µM 62.4% | A549/ATCC NSCLC; 10 µM 66.7% | 786-0 renal; 10 µM 69.5% | COLO 205 colon; 10 µM unless noted 101% | DU-145 prostate; 10 µM 101% | K-562 leukemia; 10 µM 83% | MALME-3M melanoma; 10 µM 97.8% | MDA-MB-231 breast; 10 µM 62.1% | RXF 393 renal; 10 µM 69.5% | SF-268 CNS; 10 µM 71.3% | SF-295 CNS; 10 µM 58.5% | SF-539 CNS; 10 µM 75% | UACC-257 melanoma; 10 µM 90.1% | M14 melanoma; 10 µM 81.9%

CCc1ccccc1-n1c(N)c(C#N)c(-c2ccc(OC)c(OC)c2)c(C#N)c1=O
inactive: NCI-H23 lung; 10 µM 105% | NCI-H23 lung; 100 µM 29.3% | NCI-H226 lung; 10 µM 109% | NCI-H322M lung; 10 µM 108% | NCI-H322M lung; 100 µM 39.5% | HOP-62 NSCLC; 10 µM 95.2% | HOP-92 NSCLC; 10 µM 126% | NCI-H522 lung; 10 µM 105% | A549/ATCC NSCLC; 10 µM 106% | A549/ATCC NSCLC; 100 µM 79.9% | 786-0 renal; 10 µM 107% | COLO 205 colon; 10 µM 138% | COLO 205 colon; 100 µM 115% | DU-145 prostate; 10 µM 115% | DU-145 prostate; 100 µM 37.6% | K-562 leukemia; 10 µM 111% | K-562 leukemia; 100 µM 124% | MALME-3M melanoma; 10 µM 103% | MDA-MB-231 breast; 10 µM 105% | MDA-MB-231 breast; 100 µM 23.3% | RXF 393 renal; 10 µM 111% | SF-268 CNS; 10 µM 102% | SF-295 CNS; 10 µM 101% | SF-295 CNS; 100 µM 19.7% | SF-539 CNS; 10 µM 118% | UACC-257 melanoma; 10 µM 128% | UACC-257 melanoma; 100 µM 96.8% | M14 melanoma; 10 µM 112% | M14 melanoma; 100 µM 37.1%
active: NCI-H226 lung; 100 µM 8% | HOP-62 NSCLC; 100 µM -28.6% | HOP-92 NSCLC; 100 µM -34.6% | NCI-H522 lung; 100 µM -8.58% | 786-0 renal; 100 µM -9.15% | MALME-3M melanoma; 100 µM -31.2% | RXF 393 renal; 100 µM -21.6% | SF-268 CNS; 100 µM 0.0621% | SF-539 CNS; 100 µM -54.9%

OCCN1CCN(CCCN2c3ccccc3Sc3ccc(Cl)cc32)CC1
active: HOP-92 NSCLC; 10 µM unless noted -2.25% | UACC-257 melanoma; 10 µM unless noted -43% and -5.63%
inactive: NCI-H23 lung; 10 µM unless noted 66.4% and 80.2% | NCI-H226 lung; 10 µM unless noted 96% and 110% | NCI-H322M lung; 10 µM unless noted 64.2% and 77.5% | HOP-62 NSCLC; 10 µM unless noted 61.4% and 93.4% | NCI-H460 lung; 10 µM unless noted 64.3% and 85.1% | NCI-H522 lung; 10 µM unless noted 40.5% and 57.5% | A549/ATCC NSCLC; 10 µM unless noted 69.8% and 93.3% | 786-0 renal; 10 µM unless noted 53.3% and 71.3% | DU-145 prostate; 10 µM unless noted 97.3% and 95.7% | K-562 leukemia; 10 µM unless noted 13% and 22.7% | MALME-3M melanoma; 10 µM unless noted 16.5% and 67.3% | MDA-MB-231 breast; 10 µM unless noted 12.2% and 81.6% | RXF 393 renal; 10 µM unless noted 56.1% and 55.3% | SF-268 CNS; 10 µM unless noted 80.8% and 71.9% | SF-295 CNS; 10 µM unless noted 52.4% and 67.9% | SF-539 CNS; 10 µM unless noted 80.2% and 83.4%
-70.1% (active) and 73.3% (inactive): COLO 205 colon; 10 µM unless noted

CCCCCN(CCCCC)CC(O)c1cc2c(c3ccccc13)CCCC2 (configuration not stated)
8.63% (active) and 59.1% (inactive): MDA-MB-231 breast; 10 µM unless noted
active: HOP-92 NSCLC; 10 µM unless noted -14.4%
inactive: NCI-H23 lung; 10 µM unless noted 31.5% and 40.8% | NCI-H226 lung; 10 µM unless noted 69.8% and 53.2% | NCI-H322M lung; 10 µM unless noted 71.3% and 38.5% | HOP-62 NSCLC; 10 µM unless noted 36.2% and 75.6% | NCI-H460 lung; 10 µM unless noted 38.7% and 25.8% | NCI-H522 lung; 10 µM unless noted 53% and 50.1% | A549/ATCC NSCLC; 10 µM unless noted 71.1% and 59.9% | 786-0 renal; 10 µM unless noted 39.1% and 27.2% | COLO 205 colon; 10 µM unless noted 40.7% | DU-145 prostate; 10 µM unless noted 75.5% and 80.2% | K-562 leukemia; 10 µM unless noted 23.5% and 24.7% | MALME-3M melanoma; 10 µM unless noted 65.4% and 74.3% | RXF 393 renal; 10 µM unless noted 26% and 87.5% | SF-268 CNS; 10 µM unless noted 86.7% and 80% | SF-295 CNS; 10 µM unless noted 55.5% | SF-539 CNS; 10 µM unless noted 68.8% and 52% | UACC-257 melanoma; 10 µM unless noted 71.9% and 71.5% | M14 melanoma; 10 µM unless noted 76.8% and 72.4%

Cn1c(SSc2ccc(-c3cccnc3)n2C)ccc1-c1cccnc1
75.9% (inactive) and 7.91% (active): K-562 leukemia; 10 µM unless noted
inactive: NCI-H23 lung; 10 µM unless noted 99.8% and 111% | NCI-H226 lung; 10 µM unless noted 108% and 105% | NCI-H322M lung; 10 µM unless noted 106% and 95.5% | HOP-62 NSCLC; 10 µM unless noted 117% and 118% | NCI-H460 lung; 10 µM unless noted 101% and 65.9% | HOP-92 NSCLC; 10 µM unless noted 79% and 101% | NCI-H522 lung; 10 µM unless noted 62% and 81.9% | A549/ATCC NSCLC; 10 µM unless noted 103% | 786-0 renal; 10 µM unless noted 120% and 112% | COLO 205 colon; 10 µM unless noted 116% and 102% | DU-145 prostate; 10 µM unless noted 115% and 107% | MALME-3M melanoma; 10 µM unless noted 102% and 105% | MDA-MB-231 breast; 10 µM unless noted 91.4% and 110% | RXF 393 renal; 10 µM unless noted 105% and 110% | SF-268 CNS; 10 µM unless noted 82.1% and 93.5% | SF-295 CNS; 10 µM unless noted 77.9% and 93.7% | SF-539 CNS; 10 µM unless noted 116% and 122% | UACC-257 melanoma; 10 µM unless noted 86.1% and 93.8%
